# MITF act: activators of MITF-driven TRPM1 promoter activity in SK-MEL-5 cells. 300,000 tested, 0.75% active. SK-MEL-5 TRPM1-promoter luciferase, 24 h; % of positive control, neutral wells = 0. activation, % at 12.5 µM;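 active means mean activation of at least 80% with every replicate also reaching 80%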;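 further: 0% = neutral control wells and 100% = parthenolide positive control wells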
# Glyco luc inh: N-linked glycosylation inhibition | 360,000 tested, 0.23% active | reporter increase, % at 12.5 µM | D54 ERlucT glycosylation luciferase reporter, 24 h; percent of 100 nM tunicamycin response;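 active means mean luciferase reporter signal, scaled so untreated is 0 and the glycosylation-blocking control 100, at or above a set limit in every replicate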;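 further: luciferase carries N-glycosylation sites so blocking glycosylation raises the light; 0% = median of neutral control wells and 100% = median of 100 nM tunicamycin wells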
# Wnt act: Wnt/beta-catenin pathway activation; Wnt/beta-catenin reporter cell assay, activator, plate reader; activation, % at 9.35 µM; 300,000 tested, 1.2% active; AID 743398; in the data active means activation above about 30%, passing the limit was not always enough;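 further: 0% = neutral control wells and 100% = positive control wells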
# NSD2 HMT inh: NSD2 (human) methyltransferase inhibition; 310,000 tested, 0.54% active; O96028; NSD2 peptide methylation, AlphaScreen, 120 min; inhibition, % at 12.5 µM; in the data active means inhibition above about 50%
# Target sequence (O96028 whole entry, looked up): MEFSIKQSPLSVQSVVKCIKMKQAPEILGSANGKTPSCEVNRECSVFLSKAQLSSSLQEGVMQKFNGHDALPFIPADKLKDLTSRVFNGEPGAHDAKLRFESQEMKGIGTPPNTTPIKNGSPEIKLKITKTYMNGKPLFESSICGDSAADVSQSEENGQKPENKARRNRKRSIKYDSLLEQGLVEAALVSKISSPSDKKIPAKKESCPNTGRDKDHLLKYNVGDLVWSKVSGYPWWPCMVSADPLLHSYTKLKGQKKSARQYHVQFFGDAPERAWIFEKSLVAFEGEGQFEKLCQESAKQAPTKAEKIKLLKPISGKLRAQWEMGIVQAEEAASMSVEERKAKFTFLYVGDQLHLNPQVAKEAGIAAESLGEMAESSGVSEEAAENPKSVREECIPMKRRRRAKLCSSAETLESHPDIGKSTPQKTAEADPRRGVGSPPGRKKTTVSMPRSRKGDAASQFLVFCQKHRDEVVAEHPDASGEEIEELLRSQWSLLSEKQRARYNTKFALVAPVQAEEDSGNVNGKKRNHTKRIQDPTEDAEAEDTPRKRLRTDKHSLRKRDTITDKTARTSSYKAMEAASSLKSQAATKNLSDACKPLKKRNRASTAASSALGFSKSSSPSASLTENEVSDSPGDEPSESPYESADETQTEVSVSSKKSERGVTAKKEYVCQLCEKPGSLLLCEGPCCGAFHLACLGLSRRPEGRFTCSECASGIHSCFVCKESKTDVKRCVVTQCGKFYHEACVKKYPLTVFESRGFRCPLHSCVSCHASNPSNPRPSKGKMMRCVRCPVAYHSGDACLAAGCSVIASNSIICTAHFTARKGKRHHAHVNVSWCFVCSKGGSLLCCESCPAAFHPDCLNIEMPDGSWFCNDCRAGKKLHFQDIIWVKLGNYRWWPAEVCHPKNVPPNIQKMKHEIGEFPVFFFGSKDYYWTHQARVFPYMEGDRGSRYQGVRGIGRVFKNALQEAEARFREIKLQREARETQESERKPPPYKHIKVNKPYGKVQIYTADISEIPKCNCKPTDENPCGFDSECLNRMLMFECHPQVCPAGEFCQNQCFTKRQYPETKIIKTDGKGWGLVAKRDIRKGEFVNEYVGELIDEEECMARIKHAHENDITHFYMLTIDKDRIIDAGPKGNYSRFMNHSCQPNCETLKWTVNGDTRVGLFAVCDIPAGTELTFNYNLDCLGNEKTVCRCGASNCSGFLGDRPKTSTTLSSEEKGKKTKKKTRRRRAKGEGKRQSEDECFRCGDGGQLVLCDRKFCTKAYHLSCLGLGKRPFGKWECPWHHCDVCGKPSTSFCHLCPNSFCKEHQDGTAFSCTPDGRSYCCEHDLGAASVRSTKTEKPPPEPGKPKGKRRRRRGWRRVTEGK
# TRPM1 prom inh: MITF TRPM1 promoter inhibition in SK-MEL-5 cells; SK-MEL-5 TRPM1 promoter luciferase, 24 h; inhibition, % at 12.5 µM; 330,000 tested, 0.83% active; AID 488899;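 active means mean inhibition across replicates of 60% or more, whatever share of single replicates reaches that level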
# PfHsp90 set2: inhibits growth of yeast expressing Plasmodium falciparum Hsp90; S. cerevisiae expressing PfHsp90, BacTiter-Glo ATP, 48 h; yeast lacking PDR1 and PDR3 efflux regulators; 310,000 tested, 0.32% active; inhibition, % at 9.4 µM;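 active means every replicate shows inhibition above about 80%, whatever the replicate mean, limit read from the data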;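 further: 0% = DMSO neutral controls and 100% = 20 µM radicicol positive controls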
# AlphaScreen art: AlphaScreen assay artifact in NSD2 counter-screen. shares compounds with NSD2 HMT inh. AlphaScreen artifact counterscreen, preloaded methylated H4 peptide. AC35, µM (highest dose often 10 µM), for the others: at the top dose activity change, negative = signal loss. 1,500 tested, 9.4% active; call rule not given here
# * hit, by the source's call; · = not tested or not shown; + = active, no number. The list is not random: actives were taken first. Their share in the collection is about 2.9%.
SMILES,MITF act,Glyco luc inh,Wnt act,NSD2 HMT inh,TRPM1 prom inh,PfHsp90 set2,AlphaScreen art
C[n+]1cccc2cccc([O-])c21,·,2,6,103*,2,-15,-2%
COc1ccccc1NC1C=CS(=O)(=O)C1 (stereo unspecified),·,3,-2,97*,0,48,-5%
COc1ccc2c(c1)[C@@]1(OCCC=C[C@H]1C)C(=O)N2CC1CC1,·,·,-1,·,·,·,·
O=c1c2sc(-c3ccccc3)cc2nc2n1CCC2,-13,·,8,-5,12,67,·
CCN(C(=S)Nc1cccnc1)c1cccc2ccccc12,-23,2,-1,100*,23,12,-6%
CCc1cc(=O)oc2cc(OCC(=O)N3CCC[C@H]3C(=O)O)ccc12,7,0,0,·,-7,7,·
COc1ccc(C)cc1NC(=O)CCNC(=O)Cn1cnc2ccccc2c1=O,6,4,-1,90*,-7,16,-1%
COc1ccc(S(=O)(=O)Nc2cc(SCC(=O)O)c(O)c3ccccc23)cc1,-64,10,8,121*,68*,10,-6%
COC(=O)c1cc(C)nc2c1C(=O)C(=O)C=C2N1CCOCC1,·,-20,-10,+,84*,-5,-1%
CCCCN(CC)CCNC(=O)CN(C)S(=O)(=O)c1ccc2c(c1)c(=O)n(C)c(=O)n2C,10,1,·,61*,-8,5,-4%
COc1ccc2c(c1)Cc1sc(NC(=O)c3cccs3)nc1-2,48,-2,·,78*,-47,·,-2%
CC(O)CNc1nc2sc3c(c2c(=O)n1CCc1ccccc1)CCCCC3 (stereo unspecified),38,-6,2,-1,-33,12,·
CC(=O)N1N=C(c2cccc([N+](=O)[O-])c2)OC1c1ccc(Br)cc1 (stereo unspecified),-7,-1,4,2,-43,12,·
c1ccc(-n2ncc3c2ncn2cnnc32)cc1,4,1,·,·,-12,-7,·
O=C(NNCc1ccccc1)c1ccccc1,2,-13,-4,26,3,40,·
Cc1ccc[n+](C2=C([O-])c3ccccc3C(=O)C2=O)c1,·,·,-2,·,·,·,·
O=C(C(=O)N1CCC(CNC(=O)c2ccccc2F)CC1)c1cc2ccccc2o1,·,·,-4,-1,·,·,·
Nc1ccc2c(c1)C(=O)C(=O)c1ccccc1-2,-106,-19,·,112*,107*,14,-8%
COc1cc(NC(=O)COC(=O)CNC(=O)c2ccc(C)cc2)c(C)cc1[N+](=O)[O-],-3,1,-2,59*,3,0,-4%
Cc1ccc(S(=O)(=O)/N=C2/NC(=O)/C(=C\c3cc(Br)cc(Br)c3O)S2)cc1,-9,3,·,109*,6,8,-4%
CCCCn1c(=N)n(CC(=O)c2ccc([N+](=O)[O-])cc2)c2ccccc21,·,·,0,-1,·,·,·
CC(=O)Nc1ccc(N(C(=O)CNC(=O)c2ccco2)C(C(=O)NCC2CCCO2)c2ccccc2)cc1 (stereo unspecified),7,1,-1,51*,-12,-24,1%
O=C(CC1CCCC1)N[C@H](C(=O)N1CCC[C@H]1C(=O)NCCc1ccccc1Cl)c1ccccc1,·,·,-4,·,·,·,·
CCOc1ccc(-n2cnc3sc4c(c3c2=O)CCCC4)cc1,·,0,-1,58*,·,·,0%
CC(=O)N1C[C@@H](CO)[C@@H](N(C)C(=O)/C=C/c2ccccc2)C[C@H]1c1ccccc1,·,·,-5,·,·,·,·
SMILES,MITF act,Glyco luc inh,Wnt act,NSD2 HMT inh,TRPM1 prom inh,PfHsp90 set2,AlphaScreen art
O=C(NC1(O)C(=O)c2ccccc2C1=O)c1c(Cl)cccc1Cl,·,1,-2,111*,-1,9,1%
O=C(CCCN1C(=O)/C(=C/c2ccccc2)SC1=S)Nc1ccc(C(=O)O)c(O)c1,15,3,-1,55*,-8,-9,-7%
CC(=O)Nc1ccc(NC(=O)c2nc(S(=O)(=O)Cc3cccc(C)c3)ncc2Cl)cc1,-48,2,-14,-5,49,-13,·
N#Cc1ccccc1CSc1nc2ccsc2c(=O)n1Cc1ccccn1,24,-1,4,-1,-24,-91,·
COC(=O)C1=C(C(=O)OC)[C@@H]2Nc3ccccc3[C@@]23C[C@@H](C(=O)OC)N(C(=O)C2CCC2)C3=N1,-7,0,-1,·,7,5,·
Cc1ccc(S(=O)(=O)/N=C2/NC(=O)/C(=C/c3ccc(Br)o3)S2)cc1,2,2,·,70*,-2,-23,-2%
O=C1C(Cl)=C(NCCN2CCCCC2)C(=O)c2ccccc21,-98,-21,·,58*,99*,-20,-4%
CN(c1ccccc1)c1ncnc2c1ncn2C,8,1,11,122*,-5,-13,-4%
Cc1cc(OCCn2nc(C(=O)O)c3ccccc3c2=O)ccc1C(C)C,3,5,1,90*,-3,-25,-3%
Cc1ccc(/C=N/Nc2ccc3ccccc3n2)o1,-23,-21,4,·,25,0,·
Cc1cc(Nc2cccc(F)c2)cc(=O)n1-c1cccc(F)c1,·,·,-2,·,·,·,·
C[C@@H]1ON(C)[C@H]2C[C@H]3c4[nH]c5c(-c6ccc(Cl)cc6)cccc5c4CCN3C(=O)[C@@H]12,·,·,-2,·,·,·,·
O=C(Cn1nc(CNc2ccc(Cl)cc2)[n+]2c1CCCCC2)c1ccccc1,-14,1,-1,3,16,22,·
Nc1nnc2c(n1)CCCC2,·,-9,·,58*,-5,·,7%
C/C(CC(=O)Nc1ccc2ccccc2c1)=N\NC(=O)c1ccc(O)c(O)c1,13,0,-4,111*,-15,15,-14%
COc1cc(OC)cc(C(C)c2ccc(C)cc2)c1 (stereo unspecified),·,·,·,-2,·,·,·
Cc1nc([N+](=O)[O-])c(C(=O)OCc2ccccc2F)n1C,3,-1,-2,54*,-6,·,-3%
O=C1CN(C(=O)COC(=O)c2ccc([N+](=O)[O-])s2)c2ccccc2N1,-47,9,·,60*,·,12,-6%
O=C(O)CC1S/C(=N/N=C/c2ccc(-c3ccccc3[N+](=O)[O-])o2)NC1=O (stereo unspecified),-11,8,8,91*,14,-29,1%
CCCc1[nH]n(-c2nc3ccccc3s2)c(=O)c1C=NCCCN(CC)CC,18,0,0,54*,-19,-31,1%
COc1ccc(C=C(c2nc3ccccc3s2)c2nc3ccccc3s2)cc1O,-11,29*,·,59*,12,38,-10%
